From PubChem BioAssay AID485290 (National Center for Advancing Translational Sciences (NCATS), 2010) come the findings set out here.

Values joined by “and” are separate entries in the source; they are usually repeats but may differ in a detail not shown here. Equal entries are not always repeated. Hit rate of the full screen: of about 350,000 compounds, about 990 (0.28%) were called active. Not shown: some 2% with an inconclusive outcome. Calls come from the whole dose curve; as a rule, active = well fitted inhibition curve with a large enough effect; inconclusive = small, poorly fitted or top-dose-only effect; inactive = no such curve, though single readings can be large or run the other way. What follows is part of a selection rich in actives, with near analogues and random picks from the rest. Some structures have more than one record in an assay (separate samples or runs), and their calls can disagree.
% is set by controls: 0 for no effect and ±100 for the full control effect; potency is the fitted concentration of half-maximal effect.

Tyrosyl-DNA phosphodiesterase 1 (Homo sapiens), sequence (Q9NUW8 whole entry, looked up): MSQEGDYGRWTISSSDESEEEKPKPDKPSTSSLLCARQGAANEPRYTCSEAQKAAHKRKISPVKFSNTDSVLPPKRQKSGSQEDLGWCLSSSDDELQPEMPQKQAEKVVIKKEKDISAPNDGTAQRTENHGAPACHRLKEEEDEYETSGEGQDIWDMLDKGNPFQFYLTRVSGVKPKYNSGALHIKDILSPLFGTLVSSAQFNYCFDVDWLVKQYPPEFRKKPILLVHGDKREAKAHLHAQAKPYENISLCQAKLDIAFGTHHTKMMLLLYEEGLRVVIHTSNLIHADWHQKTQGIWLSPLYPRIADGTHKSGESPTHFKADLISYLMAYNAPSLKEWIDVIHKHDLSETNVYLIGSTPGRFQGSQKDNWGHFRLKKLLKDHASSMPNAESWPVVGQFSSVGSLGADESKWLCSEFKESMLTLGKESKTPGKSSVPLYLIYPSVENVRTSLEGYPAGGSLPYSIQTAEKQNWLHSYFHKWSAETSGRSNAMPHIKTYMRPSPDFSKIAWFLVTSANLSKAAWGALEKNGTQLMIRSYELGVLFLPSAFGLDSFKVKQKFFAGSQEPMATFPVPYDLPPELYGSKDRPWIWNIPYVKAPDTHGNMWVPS

The assay has as its target Tyrosyl-DNA phosphodiesterase 1 (Homo sapiens) (UniProt Q9NUW8). In words: qHTS Assay for Inhibitors of Tyrosyl-DNA Phosphodiesterase (TDP1). Note: nearly all actives have a fitted effect of over 40% in size. Particulars: recombinant TDP1, AlphaScreen DNA substrate cleavage; series mostly up to 130 µM; activity change, negative = inhibition: at the top concentration. An excerpt: NIH Molecular Libraries Probe Production Network [MLPCN]
NIH Chemical Genomics Center [NCGC]
Assay Provider: Yves Pommier and Christophe Marchand, National Cancer Institute
Assay Title: qHTS Assay for Inhibitors of Tyrosyl-DNA Phosphodiesterase (TDP1); note: nearly all actives have a fitted effect of over 40% in size
Human tyrosyl-DNA phosphodiesterase I (Tdp1) is a rational anticancer target because this enzyme is involved in the repair of DNA lesions created by the trapping of human DNA topoisomerase I (Top1) following treatment by anticancer agents such as camptothecins. Recombinant Tdp1 was expressed and purified from E. coli in the laboratory (Anthony et al, Nucleic Acids Research, 2007, Vol. 35, 4474-4484). A Tdp1 DNA substrate bearing a 5' biotin and a 3' phospho-tyrosine was obtained by custom synthesis. This oligonucleotidic DNA substrate was subsequently coupled to a fluorescein isothiocyanate (FITC) group via the free amino group present on the phospho-tyrosine. Tdp1 was screened against the NCGC small molecule library using the AlphaScreen (AS) detection method in which a streptavidin donor AS bead is bound at the 5' end and an anti-FITC AS acceptor bead is bound at the 3' end of the DNA oligonucleotidic substrate. In the presence of Tdp1, the enzyme cleaves the tyrosine-FITC group, leaving a 3' end phosphate on the DNA substrate. This cleavage reaction results in a loss of signal in AS.
[1] 3 ul of buffer is dispensed in columns 3 & 4 as negative control (no enzyme and maximum signal),
[2] 3 ul of enzyme (1 nM final) is dispensed in columns 1,2, 5-48,
[3] 1 ul of substrate (15 nM final) is dispensed throughout the plate,
[4] 1 ul of AS donor/acceptor bead mix (10 ug/ml final) is dispensed throughout the plate
3 ul of Tdp1 enzyme is dispensed to 1536-well Kalypsys black solid bottom plates. Compounds and controls (23 nl) are transferred via Kalypsys Pin Tool. The plates are incubated for 15 min at room temperature, and then 1 ul of substrate is added to start the reaction. After 5 min incubation at room temperature, 1 ul of AS donor/acceptor bead mix is added and the plates are further incubated for 10 min at room temperature. The detection is then performed on a PerkinElmer Envision reader.
Background: Quantitative high-throughput screening tests each substance at several concentrations.
Consider `Nc1ccc2c3c(cccc13)C(=O)NC2=O`, for which the Potency entry was “inactive and 50.1 µM (active)”.

On to `Cc1csc(NC(=O)CSc2nc(=O)cc(N)n2-c2ccc(F)cc2)n1`, for which the “activity change, negative = inhibition” value is 0.637% (inactive).

For `COc1ccc(-c2nc3sc(CCNC(=O)C(C)(C)C)c(C)n3n2)cc1`, the “activity change, negative = inhibition” value is 2.6% (inactive).

As to `CCCNC(=O)CN(Cc1ccccc1F)S(=O)(=O)c1ccc(C)cc1`, the “activity change, negative = inhibition” value is 0% (inactive).

As to `O=C(CCNC(=O)c1ccccc1)NN=Cc1ccc(Br)o1`, the Potency is 14.1 µM (active).

Turning to `CN1C(=O)/C(=C\c2ccc(-c3ccccc3)o2)SC1=S`, the “activity change, negative = inhibition” value was 8.48% (inactive).

In the case of `CCSc1nnc(NC(=O)c2cc(=O)c3cc(C)c(C)cc3o2)s1`, the “activity change, negative = inhibition” value was 3.68% (inactive).

Consider `COC(=O)Cc1ccc(N(Cc2ccccc2F)S(=O)(=O)c2ccc(Br)cc2)cc1`, for which the “activity change, negative = inhibition” value is 5.26% (inactive).

Take `O=C(Nc1nnc(-c2ccc(Cl)cc2)o1)c1ccccc1Br`: the “activity change, negative = inhibition” value is 9.8% (inactive).

On to `O=C(CCNC(=O)c1ccccc1Cl)NN=Cc1ccco1`, for which the “activity change, negative = inhibition” value was -19.3% (inactive).

Regarding `Cc1cc(=O)oc2cc(OC(C)C(=O)NCCc3ccc(S(N)(=O)=O)cc3)ccc12` (stereo unspecified), the “activity change, negative = inhibition” value is 3.75% (inactive).

As for `CCn1c(COc2ccccc2)nnc1SCC(=O)NCc1ccco1`, the “activity change, negative = inhibition” value is -2.53% (inactive).

As for `CCOC(=O)c1scc(-c2ccccc2)c1S(=O)(=O)Nc1ccccc1F`, the “activity change, negative = inhibition” value is 1.95% (inactive).

In the case of `O=C(CSc1nc2ccc(Nc3nc(N4CCOCC4)nc(N4CCOCC4)n3)cc2s1)NCc1ccco1`, the “activity change, negative = inhibition” value was 7.41% (inactive).

Regarding `O=C(COC(=O)CCC(=O)c1cccs1)NCc1ccco1`, the Potency is 22.4 µM (active).

Consider `COc1ccc(-c2cn3nc(N4CCCC(C(=O)NCCCOC(C)C)C4)sc3n2)cc1` (stereo unspecified), for which the “activity change, negative = inhibition” value was 6.21% (inactive).

As for `Cc1cc(=O)oc2cc(OC(C)C(=O)Nc3ccc(N4CCOCC4)cc3)ccc12` (stereo unspecified), the “activity change, negative = inhibition” value is 2.14% (inactive).

In the case of `Cc1ccc(Cn2ncc3c4sc(C)cc4n(C)c3c2=O)c(C)c1`, the “activity change, negative = inhibition” value was -17.4% (inactive).

On to `Cc1nn(C)cc1N1C(=O)c2cccc3c(N)ccc(c23)C1=O`, for which the “activity change, negative = inhibition” value is 3.53% (inactive).

As to `Cc1cccc(Nc2nc(-c3ccccc3)cs2)n1`, the “activity change, negative = inhibition” value was 8% (inactive).

Turning to `O=C(Nc1nc(-c2cccnc2)cs1)c1ccccc1F`, the “activity change, negative = inhibition” value is -1.15% (inactive).

With `Cc1ccc2ccc3c(c2n1)NS(=O)(=O)c1ccccc1-3`, the “activity change, negative = inhibition” value was 3.91% (inactive).

On to `COc1cc(C(=O)NCCc2csc3nc(-c4ccccc4C)nn23)cc(OC)c1OC`, for which the “activity change, negative = inhibition” value was 8.88% (inactive).

With `Cc1ccccc1Nc1nc(-c2cccnc2)cs1`, the Potency is 100 µM (active).

For the compound `COc1cccc(OC2=NS(=O)(=O)c3ccccc32)c1`, the “activity change, negative = inhibition” value was 2.37% (inactive).

Regarding `O=C(CNC(=O)c1ccc(Cl)cc1Cl)OC(C(=O)Nc1cc(C(F)(F)F)ccc1Cl)c1ccccc1` (stereo unspecified), the “activity change, negative = inhibition” value is 0.0717% (inactive).

Consider `CCOC(=O)C1=NO[C@@]2(C=C(Br)C(=O)[C@H]3O[C@H]32)C1`, for which the Potency was 8.91 µM (active).

In the case of `O=C(CNC(=O)c1ccccc1)OC(C(=O)Nc1cc([N+](=O)[O-])ccc1F)c1ccccc1` (stereo unspecified), the “activity change, negative = inhibition” value is -0.0203% (inactive).

As for `CCN(CCCNC(=O)c1ccc(Sc2ccc(C)cc2)c(NC(C)=O)c1)c1cccc(C)c1`, the “activity change, negative = inhibition” value was 7.79% (inactive).

Consider `CN(CCOc1ccccc1)C(=O)c1cc(-c2ccco2)nc2ccccc12`, for which the “activity change, negative = inhibition” value is -10% (inactive).

On to `CCc1ccccc1NC(=O)c1ccc2nc(CCc3ccccc3)oc2c1`, for which the “activity change, negative = inhibition” value is -6.51% (inactive).

Take `COc1ccc(C2Nc3ccccc3C(=O)N2Cc2ccccc2)cc1COc1ccc(C(N)=O)cc1` (stereo unspecified): the “activity change, negative = inhibition” value is -0.753% (inactive).

Regarding `Cc1ccnc2nc(C(=O)OCC(=O)N(CC(C)C)CC(C)C)nn12`, the “activity change, negative = inhibition” value is 0.595% (inactive).

As for `CC(C)c1ccc(C2CC(=O)N3CN(C4CCCCC4)CSC3=C2C#N)cc1` (stereo unspecified), the “activity change, negative = inhibition” value is 4.65% (inactive).

For the compound `COc1cccc(-n2c(N)cc(=O)nc2SCC(=O)Nc2cc(C)on2)c1`, the “activity change, negative = inhibition” value is 4.83% (inactive).

On to `O=C(O)CCC(=O)N(Cc1cccs1)Cc1cccs1`, for which the Potency was 70.8 µM (active).

With `Cc1cc(NC(=O)CSc2nc(=O)cc(N)n2-c2ccc(F)cc2)no1`, the Potency is 100 µM (active).

Consider `N#CN1CCC(NS(=O)(=O)c2cccc(F)c2)C1` (stereo unspecified), for which the “activity change, negative = inhibition” value is -0.0717% (inactive).

As to `Cc1ccc(C2C=C(c3ccc(Cl)cc3)Nc3nc(NC(=O)CCC(=O)O)nn32)cc1` (stereo unspecified), the “activity change, negative = inhibition” value is 6.98% (inactive).

`C=CCCN(Cc1ccccc1)S(=O)(=O)c1ccccc1Br`: the Potency is 39.8 µM (active).

As to `O=C(OCC#CCSc1nnc(-c2ccco2)o1)c1ccc(F)cc1`, the “activity change, negative = inhibition” value is -3.06% (inactive).

Regarding `NC(=O)CSc1nnc(NC(=O)c2ccc3ccccc3c2)s1`, the “activity change, negative = inhibition” value was -9.3% (inactive).

In the case of `O=C(CCc1ccccc1)NCCc1cccs1`, the “activity change, negative = inhibition” value was 6.33% (inactive).

For the compound `COc1ccc(CCc2nc(-c3cccs3)no2)cc1`, the Potency was 89.1 µM (active).

`O=C(Nc1ccc(F)cc1F)c1ccc2c(=O)n3c(nc2c1)CCCCC3`: the “activity change, negative = inhibition” value is 0% (inactive).

Regarding `O=C(CCCCCNC(=O)c1ccccc1)N/N=C/c1ccccc1`, the “activity change, negative = inhibition” value was 0% (inactive).

Turning to `COc1cccc(NC(=O)C(=O)NCC(c2ccc3c(c2)OCO3)N2CCN(C)CC2)c1` (stereo unspecified), the “activity change, negative = inhibition” value was 4.4% (inactive).

With `O=C(Nc1ccc2nc(SCCOc3ccccc3Cl)sc2c1)c1ccco1`, the “activity change, negative = inhibition” value was -0.521% (inactive).

Turning to `O=C(O)CCC(=O)N(Cc1ccccc1)Cc1ccccc1`, the “activity change, negative = inhibition” value is 2.81% (inactive).

For the compound `CCOC(=O)c1ccc(NC(=O)CC2C(=O)N(c3ccccc3)C(=O)N2Cc2cccs2)cc1` (stereo unspecified), the “activity change, negative = inhibition” value was 8.97% (inactive).

As to `Cc1ccc(-n2ncc3c(NCCCn4ccnc4)ncnc32)cc1Cl`, the “activity change, negative = inhibition” value is 13% (inactive).

Take `COc1ccc(C(=O)CSc2c(C(C)C)cnc3c2c(=O)n(C)c(=O)n3C)cc1`: the “activity change, negative = inhibition” value is 5.41% (inactive).

For `COC(=O)c1ccccc1NC(=O)c1ccc2c(=O)n3c(nc2c1)CCCCC3`, the “activity change, negative = inhibition” value is 5.06% (inactive).

As for `CC1CCCN(C(=O)c2cc(-c3ccco3)nc3ccccc23)C1` (stereo unspecified), the “activity change, negative = inhibition” value is -2.87% [at 56.1 µM] (inactive).

As to `CCc1ccc(NC(=O)CN2CCSc3ccc(S(=O)(=O)N4CCCC4)cc32)cc1`, the “activity change, negative = inhibition” value is 8.88% (inactive).

With `Cc1ccc(-c2nnc3ccc(SCC(N)=O)nn23)cc1`, the “activity change, negative = inhibition” value is 3.35% (inactive).

As to `CCOCN(C(=O)Cn1c(C(C)O)nc2ccccc21)c1c(C)cccc1CC` (stereo unspecified), the Potency was 89.1 µM (active).

For the compound `Cc1cc(=O)oc2cc(NC(=O)C(C)Oc3ccccc3)ccc12` (stereo unspecified), the Potency is 56.2 µM (active).

With `N#Cc1nc(Nc2cc(F)cc(Cl)c2)nc(NC2CCCC2)n1`, the “activity change, negative = inhibition” value was -1.72% (inactive).

For the compound `C=CCn1c(CSc2nc3ccccc3s2)nnc1SCC(=O)NCc1ccco1`, the Potency was 50.1 µM (active).

In the case of `COc1ccc(-c2c3c(=O)n(C)c(=O)n(C)c3c3c(C)nc4ccccc4n23)cc1`, the “activity change, negative = inhibition” value is 2.12% (inactive).

`CCc1ccc(OCCCn2c(CCCNC(=O)C3CCCCC3)nc3ccccc32)cc1`: the “activity change, negative = inhibition” value is 1.74% (inactive).

Consider `CCc1nc(-c2cc(S(=O)(=O)N3CCN(c4ccc(OC)cc4)CC3)ccc2OC)no1`, for which the “activity change, negative = inhibition” value was 0% (inactive).

With `Cc1cc(/C=C2\SC(=Nc3ccc(N4CCOCC4)cc3)N(C)C2=O)c(C)n1-c1cccnc1`, the “activity change, negative = inhibition” value is 5.26% (inactive).

Regarding `COc1cccc(NC(=O)c2ccc3nc(CCc4ccccc4)oc3c2)c1`, the “activity change, negative = inhibition” value was 4.14% (inactive).

For the compound `COc1ccc(S(=O)(=O)NCC(c2ccc(N(C)C)cc2)N2CCc3ccccc32)cc1OC` (stereo unspecified), the “activity change, negative = inhibition” value is 13.8% (inactive).
